Most compounds without a hit are left out; they make up all but 10% or so of the library.
JMJD2A Tudor = inhibitors of human JMJD2A Tudor domain; O75164; AlphaScreen JMJD2A-Tudor / H3K4me3 peptide binding; Potency, µM (series often up to 114 µM), usual class: inhibitors; actives 4.4% (n = 390,000); AID 504339; note: nearly all actives have a fitted effect of over 50% in size
BAZ2B block = blocks human BAZ2B. Q9UIF8. AlphaScreen BAZ2B-H3K14Ac peptide displacement. Potency, µM (doses to about 114 µM), hits mostly inhibitors. actives 4.4% (n = 360,000); note: nearly all actives have a fitted effect of over 60% in size
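Complex of BAZ2B and biotin-H3K14Ac (50 nM apiece) forms over 30 min at RT, then faces library compounds up to 110 uM for another 30 min; AlphaScreen beads added, 20 min dark incubation, luminescence read.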
G9a inh = blocks human histone lysine methyltransferase G9a; actives 8.8% (n = 350,000); G9a H3K9 monomethylation, AlphaScreen, 2 h; Potency, µM (series often up to 102 µM), most hits filed as inhibitors; note: nearly all actives have a fitted effect of over 75% in size
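Using a bead-based AlphaScreen, monomethylated H3K9 product from 2 h room-temperature reactions (G9a 20 nM, peptide 500 nM, SAM 20 uM) was detected with 0.5 ug/mL rabbit anti-H3K9me1 antibody.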
GLS inh = inhibitors of human glutaminase (GLS); O94925; GLS enzymatic activity, qHTS titration; Potency, µM (highest dose often 45.5 µM), usual class: inhibitors; actives 0.21% (n = 410,000)
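Compounds were pin-transferred onto hKGA, after which L-glutamine (1 mM solution) and a detection mix of glutamate oxidase, HRP and Amplex Red were added. Initial and 30 min RT fluorescence reads were collected.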
HP1b chromo inh = blocks HP1-beta chromodomain binding to methylated histone tails | P83916 | AlphaScreen HP1-beta / biotin-H3K9me3 peptide binding | Potency, µM (titrated, usually from 114 µM), most hits filed as inhibitors | actives 0.56% (n = 390,000); note: nearly all actives have a fitted effect of over 70% in size
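AlphaScreen: HP1-beta (50 nM) preformed 30 min with biotin-H3(1-18)K9me3 peptide (50 nM) in PBS pH 7.4, 0.01% Tween-20. Compound added for 30 min at RT, then streptavidin donor/nickel chelate acceptor beads (10 ug/mL) for 30 min.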
A number is an active result; i = inactive; ? = inconclusive; nt = no result shown; [ ] = another dose, or the depositor's remark. Calls come from the whole dose curve; as a rule, active = well fitted curve in the direction sought with a large enough effect; inconclusive = small, poorly fitted or top-dose-only effect, or another doubt; inactive = no such curve, though single readings can be large; an effect the other way counts as inactive or inconclusive.

SMILES	JMJD2A Tudor	BAZ2B block	G9a inh	GLS inh	HP1b chromo inh
COC(=O)c1ccc(OCC2c3cc(OC)c(OC)cc3CCN2C(=O)c2ccco2)cc1 (centres undefined)	?	?	50µM	i	i
CCOc1ccc(CSC2=NCCN2)cc1Cl	?	i	i	i	i
CN1C(=O)c2ccccc2C(C(=O)NCc2ccco2)C1c1c[nH]c2ccccc12 (centres undefined)	?	?	i	i	i
Cc1cc(N2C(=O)c3ccc(C(=O)Nc4ccc(O)cc4C(=O)O)cc3C2=O)no1	i	79.4µM	50.1µM	i	i
O=C(Nc1ccncc1)Nc1cccc(C(F)(F)F)c1	i	i	i	i	i
Fc1ccccc1N1CCN(Cc2cccnc2)CC1	1.6µM	56µM	28µM	i	?
CCCC(=O)N1CC(=O)Nc2ccc(Br)cc2C1c1ccc(F)cc1 (centres undefined)	i	i	i	i	i
Cc1cc(N2CCCC2)ccc1/C=C1\NC(=S)N(C)C1=O	22µM	?	nt	i	?
COc1ccccc1C(=O)NC(=O)COC(=O)c1ccc(Cl)cc1[N+](=O)[O-]	i	i	i	i	i
O=C(O)c1csc(N/N=C/c2ccc(Br)cc2)n1	i	79µM	35µM	i	i
O=C(Nc1c(F)c(F)c(F)c(F)c1F)c1ccc(Br)o1	nt	nt	nt	i	nt
COc1cccc(/C=N/Nc2nc3ccccc3n3cnnc23)c1	i	i	i	i	i
O=C(O)c1cccc(N/N=C/c2cccc3ccccc23)c1	i	i	35µM	?	i
O=C(OCC#CCSc1nnc(-c2cccc3ccccc23)o1)c1ccc(Br)cc1	i	i	i[12.7 µM]	i	i
COc1cc(CNc2ccc3c(c2)CCC3)cc(OC)c1O	4µM	40µM	?	i	32µM
Cc1cc(C)cc(NC(=S)NCC2CCCO2)c1 (centres undefined)	i	i	i	i	i
Cn1c(SCC(=O)NNC(=O)Cc2ccccc2)nnc1-c1ccc(Cl)cc1	i	i	i	i	i
CCN(CCCNC(=O)CSc1cc(=O)n(CC)c2ccccc12)c1cccc(C)c1	31.6µM	22.4µM	?	i	?
CCOc1ccc(NC(=O)NCCCN2CCN(c3ccc(OC)cc3)CC2)cc1	?	i	?	i	i
CCC(C)(C)n1nnnc1CN(Cc1cccs1)Cc1cc2cc(OC)ccc2[nH]c1=O	i	i	i	i	i
O=c1c2oc3ccccc3c2ncn1Cc1cccc(Cl)c1	i	i	i	i	i
CC(C)CC(=O)Nc1ccc(Nc2ccccc2)cc1	i	?	20µM	i	i
CCC(=O)c1c[nH]c(C(=O)NCc2cccnc2)c1	i	i	i	i	i
O=C(NC(=S)NNC(=O)c1ccco1)c1ccc(F)cc1	i	i	13µM	i	i
CCOc1ccc(C2c3c(ncn(-c4ccccc4)c3=N)Oc3ccc4ccccc4c32)cc1OCC (centres undefined)	39.8µM	nt	nt	nt	nt
SMILES	JMJD2A Tudor	BAZ2B block	G9a inh	GLS inh	HP1b chromo inh
CC(C)(Cc1ccc(O)cc1)NC(=O)CC(=O)N/N=C/c1ccc(Cl)cc1	i	i	nt	i	i
O=c1nc2n(c3ncccc13)CCC2	i	i	i	i	i
Cc1nc(C(F)(F)F)c(C(=O)N/N=C(\N)c2ccccn2)s1	79µM	10µM	i	i	i
Cc1ccc(CNCCNCCO)s1	i	i	40µM	i	i
N=c1c2c(ncn1-c1ccccc1)Oc1ccc3ccccc3c1C2c1ccc2c(c1)OCCO2 (centres undefined)	22.4µM	nt	nt	nt	nt
Cc1ccc(Cl)cc1NC(=O)C(Cc1ccccc1)NS(=O)(=O)c1cccc2nsnc12 (centres undefined)	i	nt	?	i	i
Clc1cccc(Cl)c1CSc1nnc([C@@H]2CCCN2)o1	i	i	i	i	i
CCCC(=O)Nc1ccc(S(=O)(=O)Nc2cc(OC)nc(OC)n2)cc1	i	i	i	i	i
CCC(C)NC(=O)C1CCN(S(=O)(=O)N2CCC3(CC2)OCCO3)CC1 (centres undefined)	i	i	i	i	i
Cc1ccccc1S(=O)(=O)N(C)C[C@@H]1OCc2cnnn2CCCC(=O)N([C@H](C)CO)C[C@@H]1C	nt	nt	nt	i	nt
CCC1CN(C(=O)N2CCC(C(=O)NCc3ccc(C)o3)CC2)c2cc(C)ccc2O1 (centres undefined)	i	i	44.7µM	i	i
Cc1ccc[n+](CC(=O)c2ccc(-c3ccccc3)cc2)c1	i	i	i	i	i
COc1ccc(C2C(C(C)=O)=C(O)C(=O)N2c2nc3ccccc3s2)cc1OC (centres undefined)	?	i	50.1µM	i	i
CC(=O)c1ccccc1OCCOc1ccccc1C(C)=O	i	i	i	i	i
O=[N+]([O-])c1ccc(-c2nn(-c3ccccc3)cc2/C=N/n2c(-c3cccs3)n[nH]c2=S)cc1	i	i	nt	i	i
Cc1cccc(NC(c2ccccc2F)c2ccc3ccc(C)nc3c2O)n1 (centres undefined)	?	i	i	i	i
Oc1c(Br)cc(Br)cc1C=Nc1ccc2c(c1)OCCO2	i	i	i	i	i
Cc1ccc(NC(=O)CN(C)C(=O)c2ccc(Cl)c([N+](=O)[O-])c2)cc1	i	i	22µM	i	i
COc1cccc(Nc2nc(NCCO)c3ccccc3n2)c1	i	i	?	i	i
Cc1cccc2c(N)c3c(nc12)N(C)CC3	18µM	50µM	50µM	i	i
COC(=O)c1sc(N2C(=O)C(O)=C(C(=O)c3ccc(C)o3)C2c2ccc([N+](=O)[O-])cc2)nc1C (centres undefined)	?	i	?	i	i
COc1ccccc1C(=O)n1nc(C)cc1C	i	i	i	i	i
c1ccc(-c2ccccc2OCCCCN2CCCCCC2)cc1	22µM	50µM	7.9µM	i	i
Nc1nc(-c2ccccn2)nc(N)c1Cc1ccc(Cl)cc1Cl	89µM	7.9µM	i	i	i
COc1ccc(C2/C(=C(/O)c3ccc(F)cc3)C(=O)C(=O)N2c2ccccn2)cc1OC (centres undefined)	18µM	i	i	?	i
COc1ccc(Nc2nc(S(=O)(=O)c3ccc(C)cc3)c(Cl)s2)cc1	?	i	45µM	i	i
Cc1nn(CCC(=O)NNC(=S)Nc2ccc(Cl)cc2)c(C)c1[N+](=O)[O-]	i	i	10µM	i	i
Cc1cccc(N2CCN(C(=O)c3cc4c(=O)n(C)c5ccccc5c4n3C)CC2C)c1 (centres undefined)	?	?	44.7µM	i	i
CCN1C(=O)/C(=C2/C=CC=CN2C)OC1=S	i	i	45µM	i	i

Bioassay records: PubChem BioAssay, National Center for Advancing Translational Sciences (NCATS)
